Assay results published in PubChem BioAssay.
Calls of active or inactive are those of the source.

Key:
[1] = test system: Plasmodium falciparum Sir2 (PF13_0152, Sir2A); assay: Plasmodium falciparum Sir2A binding compounds – biochemical, small-molecule microarray, 635 nm fluorescence, primary screen (AID 1098); conditions: fluorescence 635 nm, higher = more signal;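 further: score merges spot fluorescence intensity with its signal-to-noise ratio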
[2] = probe aDKK1 binding to arrayed compounds – biochemical, biotinylated probe, 635/667 nm fluorescence, primary screen (AID 1099); conditions: small-molecule microarray, higher = more signal;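 further: score merges 667nm spot fluorescence with signal to noise across triplicate slides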
[3] = probe aCHRDL2 binding to arrayed compounds – biochemical, biotinylated probe, 635/667 nm fluorescence, primary screen (AID 1100); conditions: small-molecule microarray, higher = more signal
[4] = change in splice reporter luminescence, either direction, cell-based, HEK293, spliceosome inhibition project, primary screen (AID 1101); conditions: HEK293 splicing luciferase reporter, 24 h, higher = more signal, called active from +8 up or from −8 down;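 further: HEK293 cells carrying a splicing-competent luciferase reporter gene; test concentration not given here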
[5] = target: Fibroblast growth factor 10 (Homo sapiens) (UniProt O15520); assay: compounds binding fibroblast growth factor 10 – biochemical, small-molecule microarray, 635 nm fluorescence, primary screen (AID 1102); conditions: FGF10 binding, fluorescence 635 nm, higher = more signal
Chain of Fibroblast growth factor 10 (Homo sapiens) (O15520 whole entry, looked up): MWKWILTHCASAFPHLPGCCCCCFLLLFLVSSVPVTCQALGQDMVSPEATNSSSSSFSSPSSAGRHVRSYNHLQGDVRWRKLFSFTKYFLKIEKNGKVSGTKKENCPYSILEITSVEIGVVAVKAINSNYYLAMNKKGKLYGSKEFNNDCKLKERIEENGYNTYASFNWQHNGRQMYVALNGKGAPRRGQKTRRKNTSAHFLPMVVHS

[6] = test system: glycogen synthase kinase-3 (GSK3A per assay name; protocol says GSK3B); assay: compounds binding glycogen synthase kinase-3 – biochemical, small-molecule microarray, 635 nm fluorescence, GSK3A, primary screen (AID 1103); conditions: fluorescence 635 nm, higher = more signal; further: the record names both GSK3A and GSK3B
[7] = target: Epidermal growth factor receptor (Homo sapiens) (UniProt P00533); assay: compounds binding epidermal growth factor receptor – biochemical, small-molecule microarray, 635 nm fluorescence, primary screen (AID 1104); conditions: EGFR binding, higher = more signal;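 further: score merges 667 nm emission intensity with spot signal to noise over triplicate slides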
Chain of Epidermal growth factor receptor (Homo sapiens) (P00533 whole entry, looked up): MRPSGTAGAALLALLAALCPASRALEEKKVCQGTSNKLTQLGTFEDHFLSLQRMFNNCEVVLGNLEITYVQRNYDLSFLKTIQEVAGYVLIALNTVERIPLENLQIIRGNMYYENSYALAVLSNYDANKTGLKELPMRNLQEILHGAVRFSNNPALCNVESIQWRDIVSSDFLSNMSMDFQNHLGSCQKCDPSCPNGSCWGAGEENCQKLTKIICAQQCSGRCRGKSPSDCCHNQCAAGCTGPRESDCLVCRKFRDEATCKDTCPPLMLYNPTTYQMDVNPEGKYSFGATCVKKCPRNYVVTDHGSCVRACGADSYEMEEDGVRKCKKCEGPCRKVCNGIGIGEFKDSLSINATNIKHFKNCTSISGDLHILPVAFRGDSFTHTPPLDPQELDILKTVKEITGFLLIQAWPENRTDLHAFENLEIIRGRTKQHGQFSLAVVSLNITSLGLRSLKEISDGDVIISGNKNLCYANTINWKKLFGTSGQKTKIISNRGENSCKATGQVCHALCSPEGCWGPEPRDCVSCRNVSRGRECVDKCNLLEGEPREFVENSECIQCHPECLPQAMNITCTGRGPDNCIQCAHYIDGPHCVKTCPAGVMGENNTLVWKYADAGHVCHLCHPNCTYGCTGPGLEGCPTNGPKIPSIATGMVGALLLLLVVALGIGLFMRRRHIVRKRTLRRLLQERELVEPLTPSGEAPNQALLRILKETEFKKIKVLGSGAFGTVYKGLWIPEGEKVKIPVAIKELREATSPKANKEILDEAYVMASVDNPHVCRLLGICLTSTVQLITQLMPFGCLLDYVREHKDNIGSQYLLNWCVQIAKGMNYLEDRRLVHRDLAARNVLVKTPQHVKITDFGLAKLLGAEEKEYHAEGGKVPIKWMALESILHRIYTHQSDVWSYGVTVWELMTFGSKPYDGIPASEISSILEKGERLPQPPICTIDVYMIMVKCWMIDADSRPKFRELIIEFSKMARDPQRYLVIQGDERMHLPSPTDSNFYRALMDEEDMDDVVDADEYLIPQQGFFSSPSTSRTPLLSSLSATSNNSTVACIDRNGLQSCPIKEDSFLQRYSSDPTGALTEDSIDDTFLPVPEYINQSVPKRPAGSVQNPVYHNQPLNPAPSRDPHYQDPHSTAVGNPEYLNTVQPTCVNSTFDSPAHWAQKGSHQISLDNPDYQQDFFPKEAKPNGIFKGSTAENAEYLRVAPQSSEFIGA

[8] = target: Follistatin-related protein 3 (Homo sapiens) (UniProt O95633); assay: compounds binding follistatin-related protein 3 – biochemical, small-molecule microarray, 635 nm fluorescence, primary screen (AID 1105); conditions: FSTL3 binding, higher = more signal;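 further: score merges emission near 667 nm and signal to noise per printed spot across three slides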
Chain of Follistatin-related protein 3 (Homo sapiens) (O95633 whole entry, looked up): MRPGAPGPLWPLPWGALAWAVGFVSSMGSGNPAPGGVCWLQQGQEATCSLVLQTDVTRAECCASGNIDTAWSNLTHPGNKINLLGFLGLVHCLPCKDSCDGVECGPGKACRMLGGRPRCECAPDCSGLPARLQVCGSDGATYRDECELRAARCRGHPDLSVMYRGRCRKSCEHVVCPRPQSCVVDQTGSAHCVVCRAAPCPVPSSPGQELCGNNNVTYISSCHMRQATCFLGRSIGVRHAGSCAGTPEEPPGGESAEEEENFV

[9] = target: Dickkopf-related protein 1 (Homo sapiens) (UniProt O94907); assay: small molecules binding DKK1 protein – biochemical, small-molecule microarray, 635 nm fluorescence scan, primary screen (AID 1106); conditions: higher = more signal;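 further: score merges emission near 667 nm with signal to noise over three replicate slides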
Chain of Dickkopf-related protein 1 (Homo sapiens) (O94907 whole entry, looked up): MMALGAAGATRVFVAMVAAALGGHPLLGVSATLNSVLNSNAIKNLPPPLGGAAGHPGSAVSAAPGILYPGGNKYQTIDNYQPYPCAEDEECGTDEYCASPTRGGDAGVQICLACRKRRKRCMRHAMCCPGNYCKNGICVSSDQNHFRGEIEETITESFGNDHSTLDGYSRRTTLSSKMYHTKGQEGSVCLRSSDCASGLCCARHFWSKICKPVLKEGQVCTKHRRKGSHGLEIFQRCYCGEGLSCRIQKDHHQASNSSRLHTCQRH

[10] = test system: Inhibin beta A chain (activin A); assay: small molecules binding activin A – biochemical, small-molecule microarray, 635 nm fluorescence scan, primary screen (AID 1107); conditions: INHBA, higher = more signal;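 further: mouse activin A protein probed at 4.33 µg/mL on printed slides; score merges bound-protein fluorescence near 667 nm with spot signal-to-noise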
[11] = test system: Human papillomavirus type 1a protein E7 (residues 44-93); assay: small molecules binding HPV E7 44-93 – biochemical, small-molecule microarray, residues 44-93, 635 nm fluorescence, primary screen (AID 1108); conditions: fluorescence 635 nm, higher = more signal;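 further: E7 fragment applied at 1 µg/mL in TBST for 1 h at 4 C; score combines spot fluorescence with its signal to noise ratio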
[12] = hepatitis C replication reporter changes, two-sided – Huh7 cells, luciferase reporter, HCV replication inhibitor project, primary screen (AID 1109); conditions: Huh7 HCV replicon luciferase reporter, 48 h; higher = more signal;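 further: huh7 hepatoma cells harbouring a luciferase neomycin HCV replicon reporter; luciferase luminescence as measure of HCV replicon replication; test concentration not given here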
[13] = target: Left-right determination factor 2 (Homo sapiens) (UniProt O00292); assay: small molecules binding LEFTY2 protein – biochemical, small-molecule microarray, 635 nm fluorescence scan, primary screen (AID 1110); conditions: higher = more signal
Chain of Left-right determination factor 2 (Homo sapiens) (O00292 whole entry, looked up): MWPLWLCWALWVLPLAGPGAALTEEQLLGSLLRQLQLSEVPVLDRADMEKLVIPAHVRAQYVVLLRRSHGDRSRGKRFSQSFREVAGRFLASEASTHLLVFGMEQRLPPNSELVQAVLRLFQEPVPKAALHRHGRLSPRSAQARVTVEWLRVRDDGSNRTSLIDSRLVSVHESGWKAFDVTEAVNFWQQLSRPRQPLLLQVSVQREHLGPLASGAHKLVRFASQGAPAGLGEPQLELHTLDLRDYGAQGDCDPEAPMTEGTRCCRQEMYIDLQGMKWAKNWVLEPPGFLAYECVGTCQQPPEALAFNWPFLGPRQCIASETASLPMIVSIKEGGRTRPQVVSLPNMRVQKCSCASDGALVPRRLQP

[14] = target: Calmodulin-1 (Homo sapiens) (UniProt P0DP23); assay: small molecules binding calmodulin-1 with EGTA – biochemical, small-molecule microarray, Cy5-labelled CALM1, profiling panel (AID 1111); conditions: Cy5-CALM1 binding fluorescence, higher = more signal;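 further: labelled calmodulin applied in Tris saline Tween buffer holding calcium plus EGTA and DTT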
[15] = target: Calmodulin-1 (Homo sapiens) (UniProt P0DP23); assay: small molecules binding Ca-loaded calmodulin-1 – biochemical, small-molecule microarray, Cy5-labelled CALM1, plus calcium, artefact control for SMM control-protein annotation, profiling panel (AID 1112); conditions: Cy5-CALM1 binding fluorescence, higher = more signal;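 further: score merges spot fluorescence with signal to noise from triplicate slides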
[16] = probe aWnt5a binding to arrayed compounds – biochemical, biotinylated probe, 635/667 nm fluorescence, primary screen (AID 1113); conditions: small-molecule microarray, higher = more signal;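 further: score merges 667 nm fluorescence intensity with signal-to-noise per printed feature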
[17] = probe aShh binding to arrayed compounds – biochemical, biotinylated probe, 635/667 nm fluorescence, primary screen (AID 1114); conditions: small-molecule microarray, higher = more signal;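 further: probe is biotin-labelled aShh protein from a stem cell growth factor screen; measures binding of labelled protein to compounds printed on the slide; score merges feature fluorescence at 667 nm with signal-to-noise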
[18] = probe aNog binding to arrayed compounds – biochemical, biotinylated probe, 635/667 nm fluorescence, primary screen (AID 1115); conditions: small-molecule microarray, higher = more signal;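 further: probe is biotinylated aNog protein used at 0.15 µg/mL for 1 h at 4 C; z-score combines 667 nm fluorescence of each spot with its signal to noise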
[19] = target: Torsin-1A-interacting protein 1 (Homo sapiens) (UniProt Q5JTV8); assay: compound microarray binding of lysate hLAP1 – cell lysate, small-molecule microarray, COS7 lysate, 635/667 nm fluorescence, primary screen (AID 1116); conditions: 635 nm fluorescence, higher = more signal
Chain of Torsin-1A-interacting protein 1 (Homo sapiens) (Q5JTV8 whole entry, looked up): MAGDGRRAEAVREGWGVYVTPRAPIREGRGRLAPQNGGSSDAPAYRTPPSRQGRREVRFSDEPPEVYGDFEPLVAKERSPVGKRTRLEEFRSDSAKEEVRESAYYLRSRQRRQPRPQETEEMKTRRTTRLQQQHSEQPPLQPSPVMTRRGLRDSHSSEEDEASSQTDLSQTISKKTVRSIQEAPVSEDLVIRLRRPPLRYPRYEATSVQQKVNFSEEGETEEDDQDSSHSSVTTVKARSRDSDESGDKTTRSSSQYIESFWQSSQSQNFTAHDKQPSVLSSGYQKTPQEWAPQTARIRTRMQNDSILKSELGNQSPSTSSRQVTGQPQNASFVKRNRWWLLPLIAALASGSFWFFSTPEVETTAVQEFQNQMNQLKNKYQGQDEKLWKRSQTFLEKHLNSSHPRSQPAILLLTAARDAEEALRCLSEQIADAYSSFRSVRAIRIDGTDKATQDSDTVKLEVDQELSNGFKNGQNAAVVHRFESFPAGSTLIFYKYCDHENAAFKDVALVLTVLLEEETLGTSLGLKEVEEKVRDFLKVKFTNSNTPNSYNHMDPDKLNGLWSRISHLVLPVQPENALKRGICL

[20] = target: Alpha-bungarotoxin (Bungarus multicinctus) (UniProt P60615); assay: compounds binding labelled alpha-BTX control protein – biochemical, small-molecule microarray, Alexa647 label, 635/667 nm fluorescence, artefact control for SMM control protein annotation, profiling panel (AID 1117); conditions: alpha-BTX-A647 binding fluorescence, higher = more signal
Chain of Alpha-bungarotoxin (Bungarus multicinctus) (P60615 whole entry, looked up): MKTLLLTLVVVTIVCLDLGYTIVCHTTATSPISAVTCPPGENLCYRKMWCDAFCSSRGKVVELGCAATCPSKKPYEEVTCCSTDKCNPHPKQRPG

Row | SMILES | composite z-score [1] | composite z-score [2] | composite z-score [3] | z-score [4] | composite z-score [5] | composite z-score [6] | composite z-score [7] | composite z-score [8] | composite z-score [9] | composite z-score [10] | composite z-score [11] | z-score [12] | composite z-score [13] | composite z-score [14] | composite z-score [15] | composite z-score [16] | composite z-score [17] | composite z-score [18] | composite z-score [19] | composite z-score [20]
1 | N#Cc1ccc(NN2C(C(O)c3ccc(I)cc3)C=CC3C(=O)N(c4ccccc4)C(=O)C32)cc1 (stereo not given) | 1.13 | 0.124 | 1.03 | 2.17 (inactive) | 0.549 | 0.656 | 0.0977 | 0.421 | -0.337 | 0.462 | 1.48 | 1.56 | -0.417 | 1.58 | 0.526 | 0.0803 | -0.16 | 1.56 | 0.0108 | 1.32
2 | O=C1OCCC/C=C\[C@H]2OC34C=CCN(CCN5CCOCC5)C(=O)[C@H]3N(CCCCCO)C(=O)[C@@H]4C12 (stereo not given in full) | 1.52 | -0.413 | -0.0252 | -0.755 (inactive) | -0.81 | -0.188 | -1.33 | -0.762 | -0.333 | 0.966 | -0.827 | -0.953 | -1.37 | -0.725 | -1.26 | -0.226 | -0.147 | -0.356 | -0.849 | -0.918
3 | O=C1O[C@@H](c2ccccc2)[C@@H](c2ccccc2)N2[C@@H](c3ccc(O)cc3)[C@]3(C(=O)Nc4ccc(C#CC5(O)CCCCCC5)cc43)[C@@H](C(=O)Nc3nc4ccccc4s3)[C@H]12 | 0.864 | 0.051 | 0.546 | 0.179 (inactive) | 0.869 | 1.34 | 0.736 | 1.39 | 0.892 | 0.644 | -0.423 | -0.56 | 0.494 | 0.395 | 0.253 | 0.245 | -0.35 | 1.15 | 1.18 | 1.91
4 | CCOC(=O)C[C@H]1[C@H](OC(=O)Cc2ccc3c(c2)OCO3)[C@@H](NC(=O)CC(C)C)c2cc(OCCCO)ccc2N1C(=O)c1ccccc1 | 0.899 | -0.095 | -0.533 | -1.6 (inactive) | 0.723 | 0.263 | 0.369 | 0.321 | 0.451 | 0.643 | 0.338 | 0.0689 | 0.371 | -0.278 | -0.215 | -0.0478 | 0.081 | 0.161 | 0.662 | 0.111
5 | C=CCNC(=O)[C@H]1[C@@H]2C(=O)O[C@@H](c3ccccc3)[C@@H](c3ccccc3)N2[C@@H](c2ccccc2OCCO)[C@]12C(=O)N(C(=O)OCCOC)c1ccc(C#CCNC(N)=O)cc12 | 1.28 | 0.607 | 0.802 | -0.294 (inactive) | 0.471 | 0.843 | 0.158 | 0.507 | 0.111 | 0.889 | 0.0146 | -1.08 | 0.398 | 1.63 | 0.559 | -0.124 | -0.0011 | 0.672 | 1.23 | 1.81
6 | C=CCC(OC(C)=O)[C@@H]1[C@@H](N(Cc2ccc(-c3ccccc3)cc2)C(=O)c2ccc(C)cc2)c2cc(OCCCO)ccc2N1C(=O)c1ccc(-c2ccccc2)cc1 (stereo not given in full) | -0.151 | 0.434 | 0.536 | -2.28 (inactive) | 0.104 | -0.176 | -0.0222 | -0.023 | -0.0546 | 1.42 | -0.0852 | -0.13 | 0.181 | 0.218 | 1.22 | -0.101 | 0.0611 | 0.15 | 0.116 | 0.523
7 | CC(C)[Si](OCC[C@H]1O[C@]2(C(=O)N(Cc3ccccc3)c3ccccc32)[C@@H](C)[C@@H]1[Si](C)(C)O)(C(C)C)C(C)C | 0.54 | -0.0907 | -0.0768 | 0.467 (inactive) | -0.189 | -0.922 | -0.102 | -0.0398 | 0.0477 | 0.438 | 0.161 | -1.22 | -0.261 | 0.214 | 0.3 | -0.216 | 0.0204 | 0.0073 | 0.153 | -0.513
8 | O=C1c2ccccc2[C@](Cc2ccccc2I)(C(=O)NCc2ccccc2)[C@H](c2ccc(CO)cc2)N1Cc1ccccc1C(F)(F)F | 0.74 | 0.606 | 1.11 | -0.984 (inactive) | -0.881 | -1.42 | -1.39 | -1.27 | -2.07 | 0.623 | -0.32 | 0.344 | -1.38 | -0.027 | 0.988 | -0.148 | -0.0146 | 1.06 | -0.08 | -0.442
9 | CC(=O)Nc1ccc([C@H]2[C@H](C)CC[C@H]3C(=O)N4[C@@H](CC[C@@H](C)[C@@H]4c4ccc(NC(C)=O)cc4)C(=O)N32)cc1 | 0.75 | 0.368 | -0.286 | 0.209 (inactive) | 1 | 1.17 | 0.168 | 0.845 | 0.759 | 0.213 | 0.946 | -0.288 | 0.72 | 0.184 | -0.346 | -0.176 | 0.168 | 0.33 | 0.424 | 0.884
10 | CO[C@H]1O[C@H](CO)[C@@H](OC(=O)Nc2ccccc2)[C@H](OC(=O)Nc2ccc3c(c2)OCO3)[C@@H]1OC(=O)Nc1ccc2c(c1)OCO2 | 1.51 | 0.355 | 0.749 | -0.368 (inactive) | 0.183 | 1.19 | -0.374 | 0.558 | 0.355 | 0.794 | 1.32 | -0.245 | -0.244 | 1.92 | -0.819 | -0.0944 | 0.151 | 0.038 | 1.99 | 0.361
11 | O=C(NCc1ccccc1)[C@@]1(CCS(=O)(=O)c2ccccc2)COC(c2ccc(OCCCO)cc2)=N1 | 1.41 | 0.933 | 1.47 | -0.969 (inactive) | 0.748 | 1.08 | -0.166 | 0.23 | -0.594 | 0.807 | 0.623 | -1.71 | -0.0893 | 2.16 | 1.11 | 0.111 | 0.504 | 1.85 | 1.95 | 3.73
